HTT cytoprotect – Huntington cell model cytoprotection by ATP luminescence | PC12 HTT-Q103 induced, cytoprotection, ATP luminescence, 40 h | Potency, µM (doses to about 56.4 µM), actives largely listed as activators | actives 0.14% (n = 230,000) | AID 1471; note: nearly all actives have a fitted effect of over 45% in size
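Readout: ATPlite luminescence (ATP level). Model: stable PC12, inducible Htt exon1 Q103-GFP. Inducer: tebufenozide, 100 nM final. Compounds: dose series. No G418 in medium.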
IMPase inh – membrane-permeable compound that blocks inositol monophosphatase; P97697; CHO-M1 cells, IP1 accumulation, HTRF TR-FRET ratio; inhibition (IP1 accumulation), % at 46.1 µM; 120,000 tested, under 10 active; AID 901; active = well fitted curve in the direction sought with a large enough effect in the signal ratio, not every such curve was filed as active; inconclusive = small, poorly fitted or top-dose-only effect, or a change in a side signal; inactive = no such curve, though single readings can be large or run the other way; the % refers to the signal ratio;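 note: cells stimulated with carbachol in lithium chloride buffer; higher means more IMPase inhibition seen as more IP1 and lower FRET ratio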
Target sequence (P97697 whole entry, looked up): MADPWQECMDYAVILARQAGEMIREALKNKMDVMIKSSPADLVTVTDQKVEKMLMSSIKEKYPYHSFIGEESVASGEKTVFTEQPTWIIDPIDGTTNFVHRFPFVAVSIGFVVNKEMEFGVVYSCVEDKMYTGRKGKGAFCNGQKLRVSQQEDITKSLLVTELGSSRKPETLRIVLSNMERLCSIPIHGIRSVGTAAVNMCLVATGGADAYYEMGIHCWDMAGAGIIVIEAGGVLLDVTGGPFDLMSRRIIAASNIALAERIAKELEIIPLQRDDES
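Measured: the HTRF emission ratio (665/620 nm) plus the 620 nm donor channel, each fitted to the Hill equation to give AC50. Cells were CHO-M1 given compounds up to 46 uM and a 30 min carbachol stimulation at 37C.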
Lamin A splicing – LMNA splicing modulation | HeLa LMNA splicing GFP/RFP minigene ratio, 48 h | Potency, µM (highest dose often 46.1 µM), most hits filed as inhibitors | actives 0.01% (n = 200,000); active = well fitted inhibition curve with a large enough effect in the signal ratio, with a control signal flat, not every such curve was filed as active; inconclusive = small, poorly fitted or top-dose-only effect, or effect the other way, or a change in a side signal; the % refers to the signal ratio
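S3 HeLa cells stably expressing lamin A-EGFP splicing minigene plus DsRed2, 600 cells/well, 48 h compound exposure at 37C. Laser-scanning cytometry; analysed as GFP (500-530 nm)/RFP (575-640 nm) total intensity ratio; 0.5% DMSO vehicle.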
HTT aggregate – reduces HttQ103-GFP aggregates in PC12 cells; PC12 HttQ103-GFP aggregates, Acumen cytometry, 40 h; Potency, µM (top dose mostly 46.1 µM), hits mostly inhibitors; actives 1.1% (n = 220,000); AID 1688; note: nearly all actives have a fitted effect of over 60% in size
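Aggregates are detected as GFP objects 1–25 µm with signal 6 STDEV over background in lysates of induced PC12 cells. These carry Huntingtin exon 1 with 103 glutamines fused to GFP under an ecdysone promoter; compounds titrated.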
NPSR antagonist – neuropeptide S receptor (human) antagonism, cAMP. Potency, µM (highest dose often 38.3 µM), usual class: inhibitors. CHO-NPSR cells, cAMP TR-FRET, antagonist mode. actives 1% (n = 220,000); note: nearly all actives have a fitted effect of over 50% in size
IMPase Li inh – cell-permeable IMPase inhibitors with lithium potentiation; actives 0.35% (n = 210,000); AID 1457; Potency, µM (highest dose often 59.4 µM), most hits filed as inhibitors; CHO-M1 cells, IP1 TR-FRET (IP-One), carbachol + lithium;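 note: IP1 builds up when IMPase is blocked and the TR-FRET signal falls; nearly all actives have a fitted effect of over 50% in size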
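CHO cells stably expressing M1 receptor (2000/well, cultured 16–30 h) treated 30 min at 37C with compound plus low lithium. Cytosolic IP1 by TR-FRET (665/620 ratio and 620 channel) after 10 min lysis; AC50 by Hill fit.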
Numbers stand for hits; - = inactive; ? = inconclusive; . = not tested or not shown; [ ] = remark or other dose. Hits are enriched below; roughly 1.6% of the tested compounds scored in any of these assays. Unless noted, calls come from the whole dose curve; as a rule, active = well fitted curve in the direction sought with a large enough effect; inconclusive = small, poorly fitted or top-dose-only effect, or another doubt; inactive = no such curve, though single readings can be large; an effect the other way counts as inactive or inconclusive.

SMILES	HTT cytoprotect	IMPase inh	Lamin A splicing	HTT aggregate	NPSR antagonist	IMPase Li inh
COc1cccc(CC(=O)n2nc(N)c3cc4ccc(OC)cc4nc32)c1	?	-	-	-	-	-
Cc1cc(SCC(=O)Nc2ncc(Cl)cc2Cl)nc2ccccc12	-[10 µM]	-	?	-	-	-
O=c1cc(C(F)(F)F)[nH]c2c(C(F)(F)F)cccc12	.	.	?	20µM	-	-
C=CCN1C(=O)N/C(=C/c2ccc(N3CCOCC3)o2)C1=O	.	.	?	5.01µM	-	-
CC(=O)Nc1ccc(/C=N/Nc2nc3ccccc3[nH]2)cc1	-[10 µM]	-	-	-	-	-
Cc1ccc(NC(=O)CSc2nc3ccccc3c(=O)n2Cc2cccs2)cc1	?	-	-	-	-	12.6µM
C=CCn1c(COc2ccccc2)nnc1SC(C)C(=O)N/N=C/c1cc(Cl)ccc1O (stereo not given)	-	-	?	10µM	-	-
CCCCC/C=C\C\C=C/C=C/C=C/[C@@H](O)[C@@H](O)CCCC(=O)O	-	.	.	.	.	-
CCCCCCCCCCCCC/C=C\[C@H](O)[C@H](N)CO	-[1.9 µM]	.	.	.	.	.
Cc1ccc(C)c(-n2nnnc2Sc2nnnn2-c2ccccc2)c1	-[10 µM]	-	?	20µM	-	-
S=C(Nc1ccc(Cl)cc1)c1nc2ccccc2s1	-	-	-	-	-	-
Cc1ccc2nc(N3C(=O)C(O)=C(C(=O)c4ccc(C)o4)C3c3cccc(O)c3)sc2c1 (stereo not given)	-[10 µM]	.	-	-	-	8.91µM
O=C(O)/C=C/C(=O)c1ccc2c(c1)NC(=O)CO2	0.2µM	.	.	-	-	-
Brc1ccc(N=Nc2ccc3ccccc3n2)cc1	-[10 µM]	.	.	-[9.22 µM]	-	.
COc1ccc(NC(=O)c2ccc3c(c2)NC(=O)CS3)cc1S(=O)(=O)Nc1ccc(Br)cc1	-	.	?	17.8µM	-	-
O=C(/C(=C/c1ccc(Cl)cc1)c1nc2ccccc2[nH]1)c1ccccc1	-	-	?	5.01µM	?	-
CC(C)c1cc(NC(=O)c2ccccc2)cc(C(C)C)c1O	-	.	?	11µM	-	-
C=C1CCC(O)C/C1=C\C=C1/CCCC2(C)C1CCC2C(C)CCCC(C)C (stereo not given)	-[1.9 µM]	-	.	.	.	-
CCSc1nc2cc(C(=O)OC)ccc2c(=O)n1CC	-	-	-	-	-	-
Cc1cc(-c2c(C)[nH]n(-c3ccc(Cl)cc3)c2=O)n[nH]1	-	-	?	11.2µM	?	-
O=C(O)c1ccc(N2C(=O)/C(=C\c3ccccc3)N=C2c2ccccc2)cc1	-[10 µM]	.	-	-[9.22 µM]	6.31µM	.
Cc1ccc(NC(=S)NNc2ncc(C(F)(F)F)cc2Cl)cc1	-[10 µM]	-	?	-	-	-
CCOC(=O)OCC1OC(C#Cc2ccc(C(C)(C)C)cc2)C=CC1OC(=O)OCC (stereo not given)	-[10 µM]	.	.	.	.	.
COc1ccc(C2C(C(=O)c3ccco3)=C(O)C(=O)N2Cc2cccnc2)cc1OC (stereo not given)	-	-	-	-	-	-
O=C(c1cnn(-c2ccccc2)c1)c1ccccc1O	-[10 µM]	-	-	11µM	-	-
SMILES	HTT cytoprotect	IMPase inh	Lamin A splicing	HTT aggregate	NPSR antagonist	IMPase Li inh
O=C(Nc1nc(-c2cccs2)cs1)c1ccc(S(=O)(=O)N2CCCCC2)cc1	-[10 µM]	-	?	-	-	-
CCCCCCN1C=CC(=C2C(=O)c3ccccc3C2=O)C=C1	-[10 µM]	.	.	-[9.22 µM]	-	-
CC(=O)c1ccc(Sc2nnnn2-c2ccccc2)c([N+](=O)[O-])c1	-[10 µM]	.	?	-	-	-
CC1=C(C(=O)OCc2ccc3c(c2)OCO3)C(c2ccc(F)cc2)NC(=O)N1 (stereo not given)	-	-	?	1.4µM	-	-
Cn1c(/C(C#N)=C(\O)COc2ccc3ccccc3c2)nc2ccccc21	-[10 µM]	-	?	-	?	7.08µM
COc1ccc2ncn(-c3ccccc3)c2c1	-[10 µM]	-	-	10µM	-[7.67 µM]	-
CCCCC(CC)COS(=O)(=O)O (stereo not given)	-	.	.	-	.	.
CCC(C)NS(=O)(=O)c1ccc(S(=O)(=O)Nc2cc3c(cc2C(C)=O)OCO3)cc1 (stereo not given)	?	-	?	12.6µM	-	-
O=[N+]([O-])c1ccc2c(c1Nc1ccccc1)=NC1(CCCCC1)N=2	-	-	-[0.0737 µM]	?	-	-
CC(=O)N[C@@H](CCC(=O)O)C(=O)O	2µM	.	.	-	.	.
C/C(=C\c1ccco1)C1C(C#N)=C(N)Oc2n[nH]c(-c3ccc(C)cc3)c21 (stereo not given)	3.55µM	-	-	-	-	-

Screens: PubChem BioAssay, National Center for Advancing Translational Sciences (NCATS)
